Sampled rows, rich in hits. Any-hit rate of the full collection: about 2.2%.
EWS-Fli block: EWS/Fli-driven NR0B1 reporter inhibitors, primary screen, A673 cells, NR0B1 luciferase, luminescence, MLPCN library | viability-normalised | inhibition, % at 12.6 µM | 350,000 tested, 0.67% active | AID 651661, 2012;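 active means mean inhibition of at least 50% after viability correction, with every replicate also passing that limit; inconclusive means mean reaches 50% but only one of two replicates passes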;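 further: firefly luciferase signal divided by Alamar Blue viability fluorescence both relative to DMSO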
MITF TRPM1 inh: inhibitors of MITF-dependent TRPM1 promoter reporter, primary screen, cell-based, SK-MEL-5, single point, luciferase. 330,000 tested, 0.83% active. inhibition, % at 12.5 µM. SK-MEL-5 TRPM1 promoter luciferase, 24 h;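 active means mean inhibition across replicates of 60% or more, whatever share of single replicates reaches that level; inconclusive means some that reach 60%, reason not given; inactive means mean inhibition across replicates below 60%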
PAX8 reporter: inhibitors of PAX8-driven TPO luciferase reporter, primary screen, RMG-I cells, single concentration; SteadyGlo, 24 h; inhibition, % at 12.6 µM; 360,000 tested, 1.2% active; AID 652154, 2013;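 active means mean replicate inhibition at least 60% with every replicate also reaching 60%; inconclusive means only one of the two criteria is met; inactive means mean below 60% and not all replicates reaching 60%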;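 further: luciferase light reporting Pax8 driven TPO promoter activity; plate controls were median of neutral control wells for no effect and mitoxantrone controls for full effect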
LGR2 inh: inhibitors of bursicon-induced LGR2 CRE-luciferase signal, primary screen, cell-based, HEK293, CRE-luciferase reporter, bursicon stimulation. 380,000 tested, 0.35% active. bursicon-stimulated, 4 h. inhibition, % at 9.99 µM. Drosophila bursicon receptor LGR2 (rickets);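 active means drop in luminescence signal, shown as inhibition above about 50% in the replicate tests, limit read from the data, passing the limit was not always enough; inconclusive means probably only some replicates passing the limit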;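 further: agonist challenge used bursicon conditioned medium at about half maximal strength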
Shn3 3UTR inh: reduction of Shn3 3'UTR firefly luciferase signal, primary screen, Schnurri-3 inhibitor project, cell-based, Clone20 osteoblasts, set 2. 360,000 tested, 0.52% active. inhibition, % at 12.5 µM. AID 588674, 2011. Clone20 osteoblast Shn3 3'UTR firefly luciferase, 24 h;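 active means mean inhibition of at least 75% with every replicate also reaching 75%; inconclusive means mean inhibition at least 75% but some replicate below; inactive means mean inhibition below 75%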;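 further: 0% = median of neutral control wells and 100% = pilot-screen positive control compound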
LMP1 NFkB inh: EBV LMP1-driven NF-kappaB luciferase reporter inhibitors, primary screen, cell-based, luminescence, single point; 350,000 tested, 0.69% active; AID 504558, 2011; inhibition, % at 12.5 µM; LMP1-induced NF-kappaB luciferase reporter cells; in the data active means inhibition above about 41%; inconclusive means no clear call, values can overlap the other calls;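 further: 0% = neutral control wells and 100% = reference inhibitor control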
* hit, by the source's call; u = inconclusive; x = no result shown.

SMILES	EWS-Fli block	MITF TRPM1 inh	PAX8 reporter	LGR2 inh	Shn3 3UTR inh	LMP1 NFkB inh
COc1cccc(C(=O)Nc2ccc3c(c2)C(=O)N(C)[C@@H]2CC[C@H](CC(=O)NCc4ccccc4F)O[C@H]2CO3)c1	-25.9	x	14.5	4.6	x	x
COc1cccc(NC(=O)N[C@@H]2C=C[C@@H](CC(=O)N3CCN(C)CC3)O[C@@H]2CO)c1	4.9	x	x	-6.1	x	x
CCCCCCN(C(=O)CCl)c1ccccc1	41.7	34.0	104.4*	-23.3	-8.1	6.6
O=C1C(=O)c2ccccc2C(O)=C1CCCCl	x	78.0*	x	x	14.3	0.3
COc1ccc2nc(N=NC3=C(O)CC(C)(C)CC3=O)sc2c1	3.4	63.6*	6.5	-22.1	-30.9	13.5
CN1CCN(C(c2ccc(C(F)(F)F)cc2)c2ccc3cccnc3c2O)CC1 (stereo unspecified)	17.7	x	13.5	25.8	x	x
COc1ccc(O)c(/C=N/c2nc3ccccc3n2C)c1	10.2	-16.3	-6.0	12.6	8.9	89.9*
C[C@@H](NC(=O)C[C@@H]1CC[C@@H]2[C@H](COC[C@H](O)CN2C(=O)Nc2cccc(F)c2)O1)c1ccccc1	-44.5	x	-69.4	-5.8	x	x
Cc1cccc(S(=O)(=O)N2C[C@@H](O)COC[C@@H]3O[C@@H](CC(=O)Nc4ccc(-c5ccccc5)cc4)CC[C@H]32)c1	4.4	x	84.0*	24.5	x	x
CCCOc1ccc2oc(=O)c3c(c2c1)CCCN3C(=O)CN1CCCC(C(=O)OCC)C1 (stereo unspecified)	x	2.4	x	2.9	1.8	1.1
COC(=O)C[C@@H]1CC[C@H]2[C@@H](COc3ccc(NC(=O)Nc4ccc(C#N)cc4)cc3C(=O)N2C)O1	13.4	x	2.9	-5.7	x	x
COc1ccccc1OCC(O)Cn1c(=N)n(Cc2ccccc2)c2ccccc21 (stereo unspecified)	x	19.9	x	x	87.3*	-4.0
O=C(Nc1ccc(S(=O)(=O)N2CCOCC2)cc1)c1ccc([N+](=O)[O-])s1	46.4	84.2*	20.8	-8.5	15.1	-9.9
Cc1ccccc1-c1ccc([C@@H]2[C@@H](CO)N3CCCCN(C(=O)NC4CCCC4)C[C@H]23)cc1	20.9	x	82.0*	-6.7	x	x
O=C(OCn1ncc(Br)c(Br)c1=O)c1ccc(F)cc1	x	85.2*	x	x	98.0*	u
CCOCC(=O)NC1CCc2cc(OC)c(OC)c(OC)c2-c2ccc(SC)c(=O)cc21 (stereo unspecified)	u	45.8	86.4*	11.3	1.9	-3.8
Cc1ccc2nc(NC(=O)CCCc3nc4ccccc4s3)sc2c1	x	10.4	x	-5.4	-31.8	-16.7
C[C@@H]1CCCCO[C@H](CN(C)C(=O)Nc2ccc(C(F)(F)F)cc2)[C@H](C)CN([C@@H](C)CO)C(=O)c2cc(NS(=O)(=O)c3ccc(Cl)cc3)ccc2O1	-0.2	x	88.6*	6.2	x	x
C[C@H](O)C#Cc1cnc2c(c1)C(=O)N([C@H](C)CO)C[C@@H](C)[C@@H](CN(C)Cc1ccc(-c3ccccc3)cc1)O2	10.9	x	65.0*	-8.3	-18.9	-7.6
C[C@@H]1CN([C@H](C)CO)C(=O)c2cc(NC(=O)Nc3ccc(C(F)(F)F)cc3)ccc2O[C@@H](C)CCCCO[C@@H]1CN(C)CC1CCCCC1	78.1*	x	-9.7	0.7	x	x
C[C@H](CO)N1C[C@H](C)[C@@H](CN(C)C(=O)C2CCCCC2)OCCCC[C@H](C)Oc2ccc(NC(=O)C3CCCCC3)cc2C1=O	9.7	x	10.3	11.5	x	x
CC(=O)OCn1ncc(N2CCOCC2)c(Br)c1=O	4.1	7.4	11.7	14.4	-4.2	-5.4
O=C(N/N=C/c1ccc([N+](=O)[O-])cc1)c1cccs1	-78.3	x	-125.1	-79.5	-55.3	x
N#C/C(=C\c1ccc(OCc2ccc(C(=O)O)cc2)cc1)C(=O)N1CCOCC1	81.0*	84.6*	86.6*	80.2*	53.7	83.8*
COc1ccc(CCNC(=O)c2cc3c(=O)n4cccc(C)c4nc3n(CCCN3CCOCC3)c2=N)cc1	x	72.6*	-8.9	-12.9	22.4	-42.1
SMILES	EWS-Fli block	MITF TRPM1 inh	PAX8 reporter	LGR2 inh	Shn3 3UTR inh	LMP1 NFkB inh
C[C@@H]1CN([C@@H](C)CO)C(=O)c2cc(NS(=O)(=O)c3ccc(Cl)cc3)ccc2O[C@@H]1CN(C)C(=O)Nc1ccc(C(F)(F)F)cc1	0.1	x	6.7	2.6	x	x
CCC(=O)N1CCCCN2[C@H](C1)[C@H](c1ccc(/C=C/c3ccccc3)cc1)[C@@H]2CO	12.4	x	46.7	9.0	x	x
N/C(=N\OC(=O)c1ccc(Br)cc1)c1ccccc1	x	-74.1	x	x	-39.5	-41.1
O=C(c1cccc(F)c1)N1CC[C@@H]2[C@@H](CO)Nc3ccc(-c4ccccc4)cc3[C@@H]21	0.4	x	x	-3.8	x	x
O=C(NC(=O)c1ccccc1)Nc1ccccn1	x	81.3*	85.0*	88.6*	60.6	71.3*
Cc1ccccc1OCC(O)Cn1c(=N)n(Cc2ccccc2)c2ccccc21 (stereo unspecified)	32.9	17.7	43.3	u	87.2*	-3.9
O=C(C1CC(=O)N(c2ccc3c(c2)OCCO3)C1)N1CCN(Cc2ccccc2F)CC1 (stereo unspecified)	2.4	-3.4	-0.4	-34.8	15.6	69.6*
O=C(CCl)N(C/C=C/c1ccccc1)c1ccc2c(c1)OCCO2	44.6	3.9	84.2*	-30.7	-8.8	-10.1
Cc1sc2ncnc(N3CCN(S(=O)(=O)c4ccccc4)CC3)c2c1C	x	1.7	x	x	94.0*	6.4
CCN1CCN(Cc2ccc(NC(=O)c3ccc(C)c(NC(=O)C4=NN(c5ccccc5)C(=O)C4)c3)cc2C(F)(F)F)CC1	1.6	10.1	1.2	0.0	12.2	10.2
C=C1CCC[C@]2(C)C[C@H]3OC(=O)C(CNC(C)(CO)CO)[C@H]3CC12 (stereo partly specified)	4.1	42.3	3.2	22.9	-59.6	13.6
O=C(N[C@@H]1CC[C@@H](CCn2cc(-c3ccccn3)nn2)O[C@H]1CO)c1ccncc1	-9.2	x	-2.5	-15.1	x	x
C=C1CCC[C@]2(C)C[C@H]3OC(=O)C(CNC(C)CC)[C@H]3CC12 (stereo partly specified)	11.5	-4.2	45.4	5.0	-2.2	-4.4
Cc1ccc2nc3n(c(=O)c2c1)-c1cc2ccccc2cc1C(=O)NC3Cc1ccccc1 (stereo unspecified)	49.5	x	55.5	8.9	29.1	11.2
C[C@H]1CN([C@@H](C)CO)C(=O)c2c(c3ccccc3n2C)-c2ccccc2CO[C@@H]1CN(C)Cc1ccc(F)cc1	8.3	x	41.8	13.4	x	x
CC(C)c1nnc(NC(=O)CS(=O)(=O)Cc2ccccc2)s1	3.1	5.6	4.0	-0.5	-10.2	-6.0
CCOc1ccccc1CNC(=O)C1CCN(c2nnc(C)c3c(C)n(-c4ccc(C)cc4)nc23)CC1	58.5*	95.7*	79.1*	16.0	41.5	-1.5
COc1ccc(NC(=O)Nc2ccc3c(c2)[C@H]2C[C@H](CC(=O)O)O[C@H](CO)[C@H]2O3)cc1	-4.9	x	-6.6	4.5	x	x
Cc1ccc(Sc2cc(NCCCO)c([N+](=O)[O-])c3nonc23)cc1	17.2	12.9	10.6	9.4	-14.4	13.5
CC(=O)Nc1ccc(Sc2ccc([N+](=O)[O-])o2)cc1	61.3*	94.6*	114.3*	10.0	99.2*	-99.9

Screening results as filed in PubChem BioAssay.
